# Assay results reported in PubChem BioAssay AID2557 (NMMLSC, 2010).
# Where “and” joins values, the source holds several entries; their conditions need not be identical. Equal values may be shown once. The campaign covered roughly 330,000 compounds. About 650 (0.2%) were called active. Rule as the data show it: active = inhibition above about 50%; inactive = the rest. Only a selection was taken, and actives are over-represented in it overall. A structure can be active in one record and inactive in another.
# Target: Integrin alpha-4 (Homo sapiens) (UniProt P13612)
# Sequence (P13612 whole entry, looked up): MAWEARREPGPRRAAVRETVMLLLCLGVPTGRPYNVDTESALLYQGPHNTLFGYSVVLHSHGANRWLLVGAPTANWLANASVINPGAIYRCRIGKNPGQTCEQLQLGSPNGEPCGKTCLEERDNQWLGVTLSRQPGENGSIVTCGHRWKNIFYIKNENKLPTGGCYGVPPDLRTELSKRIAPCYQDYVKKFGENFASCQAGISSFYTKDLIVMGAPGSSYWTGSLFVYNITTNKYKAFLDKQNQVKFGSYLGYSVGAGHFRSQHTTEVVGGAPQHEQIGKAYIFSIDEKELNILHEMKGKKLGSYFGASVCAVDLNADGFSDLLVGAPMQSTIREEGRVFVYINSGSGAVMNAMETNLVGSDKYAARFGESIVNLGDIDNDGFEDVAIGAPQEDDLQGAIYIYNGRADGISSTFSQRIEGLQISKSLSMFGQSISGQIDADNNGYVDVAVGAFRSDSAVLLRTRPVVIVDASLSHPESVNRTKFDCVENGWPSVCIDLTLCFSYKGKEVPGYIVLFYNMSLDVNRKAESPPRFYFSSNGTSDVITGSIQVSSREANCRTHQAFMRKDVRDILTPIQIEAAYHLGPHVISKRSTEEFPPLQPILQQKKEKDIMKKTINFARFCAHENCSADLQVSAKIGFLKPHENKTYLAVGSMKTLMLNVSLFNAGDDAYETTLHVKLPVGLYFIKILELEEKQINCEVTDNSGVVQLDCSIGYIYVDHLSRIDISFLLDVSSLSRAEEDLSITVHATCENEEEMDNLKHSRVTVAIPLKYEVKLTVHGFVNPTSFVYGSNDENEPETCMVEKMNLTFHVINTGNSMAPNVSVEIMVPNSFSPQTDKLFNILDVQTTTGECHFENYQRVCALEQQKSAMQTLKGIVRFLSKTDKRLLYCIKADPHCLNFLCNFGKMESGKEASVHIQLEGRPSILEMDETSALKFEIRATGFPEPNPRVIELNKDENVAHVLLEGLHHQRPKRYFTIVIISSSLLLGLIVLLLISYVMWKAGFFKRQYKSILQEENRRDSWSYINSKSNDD
# Test: VLA-4 integrin binding inhibitors – MLPCN library, flow cytometry, VLA-4 expressing cells, VLA-4 allosteric modulator project, primary screen (AID 2557)
# Conditions: ligand binding flow cytometry, stronger effect = higher value, about 7 µM as worked out from the volumes in the protocol
row,SMILES,inhibition
1,O=C(NC(=S)Nc1ccccc1C(=O)O)c1ccc(-c2ccc(Br)cc2)o1,-8.29% (inactive)
2,CC1CC(C)CN(S(=O)(=O)c2cccc(C(=O)N3C(=O)c4cccc(N)c4C3=O)c2)C1 (stereo not given),3.91% (inactive)
3,Cc1ccc(SCC(=O)Nc2ncc(C)s2)cc1,-0.13% (inactive)
4,COc1ccccc1/C=C/C(=O)OCC(=O)NC1CCCCCC1,9.38% (inactive)
5,Cc1nc2ccccc2c(=O)n1NC(=O)c1ccc(Cl)c([N+](=O)[O-])c1,8.96% (inactive)
6,CC1(C)S[C@@H]2[C@H](NC(=O)COc3ccccc3)C(=O)N2C1C(=O)OCc1ccccc1 (stereo not given in full),-9.56% (inactive)
7,CCCNS(=O)(=O)c1ccc2c(c1)CCCN2C(C)=O,9.08% (inactive)
8,CC1(C)SC2C(NC(=O)COc3ccccc3)C(=O)N2C1C(=O)O (stereo not given),5.73% (inactive) and 56.2% (active)
9,Cc1ccccc1C(=O)Nc1cccc(-c2nnc(SCC(=O)O)n2C)c1,5.4% (inactive)
10,COc1cccc(C2=CC(=O)C[C@H](c3ccc(F)cc3)C2)c1OC,0% (inactive)
11,Cc1c(NC(=O)c2c([N+](=O)[O-])cnn2C)c(=O)n(-c2ccccc2)n1C,17.6% (inactive)
12,O=C(CN(C(=O)c1nsc(Cl)c1Cl)c1cccc(F)c1)NC1CCCC1,5.34% (inactive)
13,CC1(C)S[C@@H]2[C@H](N=CN3CCCCCC3)C(=O)N2[C@H]1C(=O)O,4.34% (inactive)
14,COc1cccc(N2C(=O)CC(N3CCc4ccccc4C3)C2=O)c1 (stereo not given),-4.39% (inactive)
15,O=C(Nc1ccc(Br)cc1)C1CCC(=O)N1Cc1ccccc1Cl (stereo not given),28.5% (inactive)
16,COc1ccc(C2C(C#N)=C(N)Oc3n[nH]c(C)c32)cc1CN1CCN(c2ccc(F)cc2)CC1 (stereo not given),5.55% (inactive)
17,COc1cc(C(C(=O)NC2CCCC2)N(C(=O)c2ccco2)c2ccccc2C(C)=O)cc(OC)c1OC (stereo not given),-1.99% (inactive)
18,COc1ccc(C(=O)Oc2ccc(-c3nnco3)cc2)cc1S(=O)(=O)N1CCOCC1,-1.94% (inactive)
19,Cc1ccc2nc(SCc3cn4c(C)cc(C)nc4n3)[nH]c2c1,9.58% (inactive)
20,Cc1cc(C)c(C#N)c(SCC(=O)NN2CC(=O)N(c3ccccc3F)CC2=O)n1,13.8% (inactive)
21,OCC[C@H]1C[C@H](O)[C@@H](O)[C@]2(CCc3ccccc3O2)O1,-21% (inactive)
22,Cc1cc(C)nc(/N=C2\NC(=O)CC(C(=O)O)N2c2ccc(Cl)cc2Cl)n1 (stereo not given),-2.34% (inactive)
23,COc1cccc(N2CCN(C3CC(=O)N(c4ccc(Cl)cc4)C3=O)CC2)c1 (stereo not given),94.7% (active)
24,CCCCn1c(N)c(N(CCC(C)C)C(=O)COC(=O)c2cccnc2OCC)c(=O)[nH]c1=O,-4.24% (inactive)

row,SMILES,inhibition
1,COc1ccccc1NC(=O)/C=C/C(N)=O,17.5% (inactive)
2,Cc1ccc(C2NC(=S)NC3=C2N2CCC3CC2)cc1 (stereo not given),2.28% (inactive)
3,CCOC(=O)c1sc(C)c2c1NC(C)(c1cccc3ccccc13)NC2=O (stereo not given),-0.92% (inactive)
4,CCOP(=O)(OCC)C(Nc1ccc([N+](=O)[O-])cc1)c1ccc(Cl)cc1 (stereo not given),-0.81% (inactive)
5,Cc1ccccc1CN1CCNC(=O)C1CC(=O)NCCC1=CCCCC1 (stereo not given),-8.93% (inactive)
6,COc1ccc(-n2ncc3c2CC(C)(C)CC3NC(=O)CCc2c(C)nn(C)c2C)cc1 (stereo not given),4.43% (inactive)
7,COC(=O)[C@@H]1C[C@H]2CC[C@H](O)C[C@H]2N1Cc1ccc(N2CCN(C)CC2)cc1,-1.75% (inactive)
8,CC(=NCc1ccc2c(c1)OCO2)C1=C(O)c2ccccc2C1=O,3.18% (inactive)
9,COC(=O)c1cc(NS(=O)(=O)c2ccc3c(c2)c(=O)n(C)c(=O)n3C)cc(C(=O)OC)c1,-0.04% (inactive)
10,C=C(C)CNC(=S)/N=c1\scc(C)n1CC,5.83% (inactive)
11,Cc1cc(C)nc(Nc2n[nH]c(-c3ccccc3N)n2)n1,2.65% (inactive)
12,CCNC(=S)NNC(=O)C1CCN(Cc2ccccc2)CC1,8.74% (inactive)
13,O=C1NC2(CCCCC2)N=C1c1ccccc1,7.05% (inactive)
14,COc1cccc(CCNC(=O)c2cccc(NC(=O)C3=C(C)OCCS3)c2)c1,4.07% (inactive)
15,O=C(COc1ccc(Cl)cc1)Nc1ccc2c(c1)OCO2,14.3% (inactive)
16,Cc1cccc(CN2CCC(n3nccc3NC(=O)c3ccccc3C)CC2)n1,-1.23% (inactive)
17,Cc1[nH]c2ccccc2c1SCC(=O)Nc1nccs1,4.64% (inactive)
18,CCOC(=O)c1ccc(N2C(=O)CC(N3CC(C)OC(C)C3)C2=O)cc1 (stereo not given),108% (active)
19,CCOC(=O)c1ccc(N2C(=O)CC(N3CCC(C(=O)OCC)CC3)C2=O)cc1 (stereo not given),24.6% (inactive)
20,Cc1sc2ncnc(Sc3nc4ccccc4s3)c2c1C,8.09% (inactive)
21,CCN(CC(=O)Nc1c(F)cccc1F)C(=O)c1ccc(-c2ccccc2)cc1,-6.8% (inactive)
22,COc1ccccc1CNC(=O)c1ccc(Cl)c(S(=O)(=O)N2CCCC2)c1,4.64% (inactive)
23,Cc1ccccc1OC(=O)Cn1c(C(F)(F)F)nc2ccccc21,7.11% (inactive)
24,Cc1ccc(N(C(=O)CNC(=O)c2ccco2)C(C(=O)NC2CCCC2)c2ccncc2)cc1 (stereo not given),-11.3% (inactive)

row,SMILES,inhibition
1,O=C(Nc1ncccc1O)c1ccc(C(=O)c2ccccc2)cc1,16.6% (inactive)
2,CC(=O)n1cc([C@H]2C=C(C(=O)N3CCOCC3)O[C@@H](OCc3ccc(CO)cc3)C2)c2ccccc21,-20.8% (inactive)
3,CCOC(=O)C1(CCOc2ccccc2)CCN(Cc2cc(OC)c(O)cc2Cl)CC1,7.42% (inactive)
4,COc1cccc(-c2cccc(NC(=O)C3CCN(C4CCC4)CC3)c2)c1,58.8% (active)
5,Cc1cc(C)cc(C(=O)NCC(=O)OCC(=O)N2CCCCC2)c1,51.9% (active)
6,Cc1nn(Cc2ccc(F)cc2)c(C)c1NC(=O)c1cccnc1Cl,12.2% (inactive)
7,CC(C)Cn1cnc2c1c(=O)n(CC(O)c1ccccc1)c(=O)n2CC(C)C (stereo not given),-0.03% (inactive)
8,COc1ncnc2c1N=C1CC(C)(C)CC(N)=C1S2,-11.6% (inactive)
9,CC1(C)Cc2cccc(OCC(=O)N3CCN(c4ccc([N+](=O)[O-])cc4)CC3)c2O1,-21.6% (inactive)
10,Cc1nn(CC(=O)Nc2ccc(N(C)C)cc2)c(C)c1[N+](=O)[O-],-13.4% (inactive)
11,Cc1cccc(N(CC(O)CN(C)C)S(=O)(=O)c2ccccc2)c1 (stereo not given),2.19% (inactive)
12,O=C(COC(=O)c1ccc2ncsc2c1)Nc1ccc(Cl)cc1,-15.8% (inactive)
13,Cc1cc(C)nc(SCc2nnc(SCC(=O)OC3CCCCC3)o2)n1,-6.47% (inactive)
14,O=C(C1CCCO1)N1CCN(C(=S)NC2CC2)CC1 (stereo not given),8.17% (inactive)
15,Cc1ccc(S(=O)(=O)N2CCN(C(=O)COC(=O)CNC(=O)c3ccc(C(C)(C)C)cc3)CC2)c(C)c1,-0.38% (inactive)
16,O=C(CSc1nnc(-c2ccco2)n1-c1ccccc1)NCCc1ccccc1,4.12% (inactive)
17,C=CC(COCc1ccccc1)N(CC(=O)OC)S(=O)(=O)c1cc(Br)ccc1OC (stereo not given),0.47% (inactive)
18,Cn1cc(CN2CCC(C(O)CCc3ccccc3)CC2)c(-c2ccccc2F)n1 (stereo not given),-11.7% (inactive)
19,CC1(C)CC(=O)C(N=Nc2c(F)cccc2F)=C(O)C1,6.6% (inactive)
20,O=c1[nH]nc(SCCS(=O)(=O)c2ccc(F)cc2)n1-c1ccccc1C(F)(F)F,3.05% (inactive)
21,CC(C)(C)C(=O)Cn1c(NCCO)nc2ccccc21,-16.2% (inactive)
22,Cc1ccc(/C=C/C(=O)OCC(=O)NCc2ccc(Cl)cc2)o1,50.7% (active)
23,Cc1cnc(NC(=O)C2CCCC2)s1,92.5% (active)
24,CCO[C@H]1OC(C(=O)NCc2ccccc2)=C[C@@H](c2coc3ccccc3c2=O)[C@@H]1CCCO,-1.21% (inactive)

row,SMILES,inhibition
1,CC(C)(C)NC(=O)NC(=O)COC(=O)Cn1c(C(F)(F)F)nc2ccccc21,60.1% (active)
2,Cn1cnc2c1c(=O)n(Cc1ccccc1C#N)c(=O)n2C,0.49% (inactive)
3,CC/C(O)=C1\C(=O)CC(C)(C)CC1=NCCc1nc2ccccc2[nH]1,55.8% (active)
4,Fc1cc(Br)ccc1NC(=S)Nc1cccnc1,12.9% (inactive)
5,Cc1ccc(N(CC(O)CN2CCCC2)S(=O)(=O)c2ccccc2)cc1 (stereo not given),4.52% (inactive)
6,Cc1cc(C)n(CC(O)CN(c2ccccc2)S(=O)(=O)c2ccc3ccccc3c2)n1 (stereo not given),50.2% (active)
7,O=C(c1ccco1)N(Cc1nc2ccccc2c(=O)[nH]1)C1CCCC1,-4.47% (inactive)
8,O=C(Nn1c(SCc2ccc([N+](=O)[O-])cc2)nc2ccccc2c1=O)c1ccc(F)cc1,-2.25% (inactive)
9,O=C(COC(=O)c1ccccc1O)NCc1ccco1,-3.83% (inactive)
10,COc1cccc(N2C(=O)CC(N3CCN(S(=O)(=O)c4ccccc4)CC3)C2=O)c1 (stereo not given),12.7% (inactive)
11,Cc1c(CN2CCC(CO)(CCOc3ccccc3)CC2)[nH]c2ccc(Cl)cc12,54.3% (active)
12,N#CC1(NC(=O)COc2ccc3oc4ccccc4c3c2)CCCCC1,17.8% (inactive)
13,Cc1cc(OCCN2CCCC2)cc(C(C)C)c1,-8.43% (inactive)
14,CCN(CC(=O)Nc1c(F)cccc1F)C(=O)c1ccc(S(=O)(=O)N2CCCCC2)cc1,-0.6% (inactive)
15,O=C(CN1CCSCC1)N/N=C/c1ccc(F)cc1,-0.98% (inactive)
16,CCC/C(O)=C1\C(=O)CC(C)(C)CC1=Nc1ccccc1OC,15.2% (inactive)
17,NC(=O)c1ccsc1NC(=O)c1ccco1,-45.2% (inactive)
18,CN1CCN(CC(=O)Nc2cccc([N+](=O)[O-])c2)CC1,-3.14% (inactive)
19,CC(C)(C)C1CCC(C(=O)Nc2cccnc2)CC1 (stereo not given),13.3% (inactive)
20,Cc1cnc(NC(=O)c2ccccn2)s1,11.4% (inactive)
21,CCOC(=O)N1CCC(c2cc(=O)n(-c3ccccc3)[nH]2)CC1,-1.65% (inactive)
22,COc1cccc(N(C(=O)c2snc(C(N)=O)c2N)C(C(=O)NCC2CCCO2)c2c[nH]c3ccccc23)c1 (stereo not given),-8.82% (inactive)
23,COC(=O)[C@@]12CCCN1[C@H](c1ccc(-c3ccc(F)cc3)c(OC)c1)[C@H]1C(=O)N(C)C(=O)[C@H]12,21.7% (inactive)
